This passage reports growth results from PubChem BioAssay (NCI).

Several values for one entry are separate records, joined by “and”; a condition that tells them apart may be missing. Equal values may be shown once. About 83,000 compounds went through this panel and 20% of them were active in at least one assay; those are over-represented in the sample as a whole.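 48-hour exposure, single concentration, 96-well plates; percent growth endpoint where 0 means no net growth. Active: below 10.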 Values without a mark were called inactive. Activity calls are given as the source filed them.

The test system of this assay is T-47D breast. In words: NCI-60 one-dose screen, 48 h (100 = growth as untreated, 0 = no growth, -100 = all killed). The settings on record: 10 µM unless noted.
Regarding `O=C(Nc1ccc(F)cc1)c1cc2cc(Nc3nc(-c4ccccc4)nc4ccccc34)ccc2oc1=O`, the growth was 95.7%.

For the compound `COC(=O)c1c2c(c(C)[n+]([O-])c1C)C(=O)C(NCCN1CCOCC1)=CC2=O`, the growth is 80.6%.

Consider `COc1c(O)c(O)cc2c3c(oc12)CC(c1ccc2c(c1)OCO2)CC3=O` (stereo not drawn), for which the growth was 43.8%.

In the case of `O=C1CCCCN1CCCCC#Cc1cccc(C#Cc2cccnc2)c1`, the growth is 84.1%.

For the compound `Cc1ccc(-c2nc3nc(-c4ccc(Cl)cc4)nc(N4CCCNCC4)c3o2)cc1`, the growth is -36.5% (active).

As to `CC(=O)c1c(C)nc2ccccc2c1/C=C/c1cccc(C)c1`, the growth was 38.6%.

In the case of `CCOC(=O)C(=CCC(C)C)C(=O)OCC`, the growth was 88.2%.

In the case of `BrC1=C(Br)C(Br)(Br)C(Br)=C1Br`, the growth is 77.9%.

On to `COc1ccc(-c2csc(NC(=O)CN3CCN(CCO)CC3)n2)cc1NS(=O)(=O)c1cccc2c(N(C)C)cccc12`, for which the growth was 72%.

For `Cc1nnc(NS(=O)(=O)c2ccc(N=Nc3ccc(N)nc3N)cc2)s1`, the growth was 114%.

As to `CCCCCCCCCCCCCCCCCCn1cc(COc2ccc(C=O)cc2)nn1`, the growth is 88.6%.

Turning to `C=C(C)[C@@H]1CC[C@]2(C(=O)O)CC[C@]3(C)[C@H](CC[C@@H]4[C@@]5(C)CCC(N)C(C)(C)[C@@H]5CC[C@]43C)[C@@H]12` (stereo partly drawn), the growth is -4.16% (active).

For the compound `Cc1ccc(-c2nc3nc(-c4ccc(Br)cc4)nc(N4CCCNCC4)c3o2)cc1`, the growth is -8.11% (active).

`O=C(Nc1ncc(Cc2cccc(C(F)(F)F)c2)s1)c1ccc2c(c1)OCCO2`: the growth was 42.5%.

On to `COCCn1cc(-c2nc(-c3cn(CCOC)c4ncccc34)cs2)c2ccccc21`, for which the growth is -3.64% (active).

As for `O=C(N=Nc1c(O)[nH]c2ccccc12)Nc1ccccc1Cl`, the growth is 42%.

In the case of `CC1(C)C(N)=Nc2cc(OCCCN3Cc4ccc(OCCc5cn(CC(=O)N6CCC(CCN7CCCC7)CC6)nn5)cc4C3)c(OCC3CC3)cc21`, the growth is 92.3%.

With `COc1ccc(CN2CCc3c(Cl)nc(N)nc3C2=O)c(OC)c1`, the growth is 12.8% [100 µM].

With `C=C(CNCCO)[C@@H]1CC[C@]2(CO)CC[C@]3(C)[C@H](CC[C@@H]4[C@@]5(C)CCC(NCCc6ccc(O)cc6)C(C)(C)[C@@H]5CC[C@]43C)[C@@H]12` (stereo partly drawn), the growth is -66.1% (active).

Turning to `COc1ccc2nc3cc(Cl)ccc3c(NCCCNCCC(C)O)c2c1` (stereo not drawn), the growth is 4.09% (active).

On to `Clc1ccc(CNc2ccc3nc(CCC4CCCCC4)[nH]c3c2)cc1`, for which the growth was 24.3%.

Take `Nc1n[nH]c2cccc(C#Cc3cccc(NC(=O)c4ccc(N5CCOCC5)c(C(F)(F)F)c4)c3)c12`: the growth is -0.951% (active).

`ON=C1CCCCCCCC1`: the growth is 97.7% and 99.2%.

As to `Cc1ccc(C(=O)Nc2ccc(CN3CCN(C)CC3)c(C(F)(F)F)c2)cc1C#Cc1cnc(N)cc1C#N`, the growth was -4.9% (active).

Take `COc1nc(=O)n(C2C=CC(=O)O2)cc1F` (stereo not drawn): the growth was 41.7%.

In the case of `OB(O)c1ccsc1-c1nc2ccc3[nH]ncc3c2c2c1CCCC2`, the growth is 53.5%.

Consider `Cc1ccc(NC(=O)c2sc3nc(C)c(C(=O)c4ccccc4)cc3c2N)cc1`, for which the growth is 87.7%.

As for `O=C1C(c2c[nH]c3ccccc23)=C(c2coc3cc(Br)ccc23)C(=O)N1O`, the growth was 77.5%.

With `O=C1Nc2ccccc2/C1=C/c1cccn1CCCCCn1c2ccccc2c(=O)c2ccccc21`, the growth is 1.55% (active).

As for `O=C(/C=C/c1ccc(Cl)s1)c1ccc(Cl)s1`, the growth was 88.8% and 96.9%.

Regarding `NC(N)=NC(N)=NCCCc1ccco1`, the growth was 106%.

As to `Cc1nc2sc(C(=O)Nc3cccc(Cl)c3C)c(N)c2cc1C(O)c1ccccc1` (stereo not drawn), the growth was 44.5%.

Turning to `COc1cc2ncnc(Nc3ccc(F)c(Cl)c3)c2cc1OCC(=O)N1CCCCC1`, the growth was 43.6%.

For `S=c1nc(CS)[nH]c2ccccc12`, the growth was 109%.

Regarding `O=C1/C(=C/c2cn(-c3ccccc3)nc2-c2ccccc2)SC(=S)N1c1ccccc1`, the growth was 99.1%.

Turning to `O=C(c1ccc(Nc2nccc(NCCCNc3ccnc4cc(Cl)ccc34)n2)cc1)N1CCCCC1`, the growth was 54.3%.

As to `O=C1/C(=C/c2cn(-c3ccccc3)nc2-c2ccccc2)SC(=S)N1c1ccc(Cl)cc1`, the growth was 82.1%.

In the case of `COc1cc(/C=C2\C(=O)N(CCCCn3c4ccccc4c(=O)c4ccccc43)c3ccccc32)cc(OC)c1O`, the growth is 66.1%.
